Assay results from the supplement of paper PMC11732987, “Enantioselective OTUD7B fragment discovery through chemoproteomics screening and high-throughput optimisation” (Communications Chemistry, 2025).

How the values were obtained:
Assay in all cases: log2 ratio of Biotin-Ahx-Ub-VS probe labelling (fragment/DMSO); higher = less target engagement (more negative = stronger competition), active = hit call of the paper (q ≤ 0.05, log2 ratio ≤ -1)
Conditions in all cases: compound concentration: 200 uM; treatment time: 3 h
USP34 = USP34 (UniProt Q70CQ2)
USP34, sequence (Q70CQ2 whole entry, the tested form may be a part): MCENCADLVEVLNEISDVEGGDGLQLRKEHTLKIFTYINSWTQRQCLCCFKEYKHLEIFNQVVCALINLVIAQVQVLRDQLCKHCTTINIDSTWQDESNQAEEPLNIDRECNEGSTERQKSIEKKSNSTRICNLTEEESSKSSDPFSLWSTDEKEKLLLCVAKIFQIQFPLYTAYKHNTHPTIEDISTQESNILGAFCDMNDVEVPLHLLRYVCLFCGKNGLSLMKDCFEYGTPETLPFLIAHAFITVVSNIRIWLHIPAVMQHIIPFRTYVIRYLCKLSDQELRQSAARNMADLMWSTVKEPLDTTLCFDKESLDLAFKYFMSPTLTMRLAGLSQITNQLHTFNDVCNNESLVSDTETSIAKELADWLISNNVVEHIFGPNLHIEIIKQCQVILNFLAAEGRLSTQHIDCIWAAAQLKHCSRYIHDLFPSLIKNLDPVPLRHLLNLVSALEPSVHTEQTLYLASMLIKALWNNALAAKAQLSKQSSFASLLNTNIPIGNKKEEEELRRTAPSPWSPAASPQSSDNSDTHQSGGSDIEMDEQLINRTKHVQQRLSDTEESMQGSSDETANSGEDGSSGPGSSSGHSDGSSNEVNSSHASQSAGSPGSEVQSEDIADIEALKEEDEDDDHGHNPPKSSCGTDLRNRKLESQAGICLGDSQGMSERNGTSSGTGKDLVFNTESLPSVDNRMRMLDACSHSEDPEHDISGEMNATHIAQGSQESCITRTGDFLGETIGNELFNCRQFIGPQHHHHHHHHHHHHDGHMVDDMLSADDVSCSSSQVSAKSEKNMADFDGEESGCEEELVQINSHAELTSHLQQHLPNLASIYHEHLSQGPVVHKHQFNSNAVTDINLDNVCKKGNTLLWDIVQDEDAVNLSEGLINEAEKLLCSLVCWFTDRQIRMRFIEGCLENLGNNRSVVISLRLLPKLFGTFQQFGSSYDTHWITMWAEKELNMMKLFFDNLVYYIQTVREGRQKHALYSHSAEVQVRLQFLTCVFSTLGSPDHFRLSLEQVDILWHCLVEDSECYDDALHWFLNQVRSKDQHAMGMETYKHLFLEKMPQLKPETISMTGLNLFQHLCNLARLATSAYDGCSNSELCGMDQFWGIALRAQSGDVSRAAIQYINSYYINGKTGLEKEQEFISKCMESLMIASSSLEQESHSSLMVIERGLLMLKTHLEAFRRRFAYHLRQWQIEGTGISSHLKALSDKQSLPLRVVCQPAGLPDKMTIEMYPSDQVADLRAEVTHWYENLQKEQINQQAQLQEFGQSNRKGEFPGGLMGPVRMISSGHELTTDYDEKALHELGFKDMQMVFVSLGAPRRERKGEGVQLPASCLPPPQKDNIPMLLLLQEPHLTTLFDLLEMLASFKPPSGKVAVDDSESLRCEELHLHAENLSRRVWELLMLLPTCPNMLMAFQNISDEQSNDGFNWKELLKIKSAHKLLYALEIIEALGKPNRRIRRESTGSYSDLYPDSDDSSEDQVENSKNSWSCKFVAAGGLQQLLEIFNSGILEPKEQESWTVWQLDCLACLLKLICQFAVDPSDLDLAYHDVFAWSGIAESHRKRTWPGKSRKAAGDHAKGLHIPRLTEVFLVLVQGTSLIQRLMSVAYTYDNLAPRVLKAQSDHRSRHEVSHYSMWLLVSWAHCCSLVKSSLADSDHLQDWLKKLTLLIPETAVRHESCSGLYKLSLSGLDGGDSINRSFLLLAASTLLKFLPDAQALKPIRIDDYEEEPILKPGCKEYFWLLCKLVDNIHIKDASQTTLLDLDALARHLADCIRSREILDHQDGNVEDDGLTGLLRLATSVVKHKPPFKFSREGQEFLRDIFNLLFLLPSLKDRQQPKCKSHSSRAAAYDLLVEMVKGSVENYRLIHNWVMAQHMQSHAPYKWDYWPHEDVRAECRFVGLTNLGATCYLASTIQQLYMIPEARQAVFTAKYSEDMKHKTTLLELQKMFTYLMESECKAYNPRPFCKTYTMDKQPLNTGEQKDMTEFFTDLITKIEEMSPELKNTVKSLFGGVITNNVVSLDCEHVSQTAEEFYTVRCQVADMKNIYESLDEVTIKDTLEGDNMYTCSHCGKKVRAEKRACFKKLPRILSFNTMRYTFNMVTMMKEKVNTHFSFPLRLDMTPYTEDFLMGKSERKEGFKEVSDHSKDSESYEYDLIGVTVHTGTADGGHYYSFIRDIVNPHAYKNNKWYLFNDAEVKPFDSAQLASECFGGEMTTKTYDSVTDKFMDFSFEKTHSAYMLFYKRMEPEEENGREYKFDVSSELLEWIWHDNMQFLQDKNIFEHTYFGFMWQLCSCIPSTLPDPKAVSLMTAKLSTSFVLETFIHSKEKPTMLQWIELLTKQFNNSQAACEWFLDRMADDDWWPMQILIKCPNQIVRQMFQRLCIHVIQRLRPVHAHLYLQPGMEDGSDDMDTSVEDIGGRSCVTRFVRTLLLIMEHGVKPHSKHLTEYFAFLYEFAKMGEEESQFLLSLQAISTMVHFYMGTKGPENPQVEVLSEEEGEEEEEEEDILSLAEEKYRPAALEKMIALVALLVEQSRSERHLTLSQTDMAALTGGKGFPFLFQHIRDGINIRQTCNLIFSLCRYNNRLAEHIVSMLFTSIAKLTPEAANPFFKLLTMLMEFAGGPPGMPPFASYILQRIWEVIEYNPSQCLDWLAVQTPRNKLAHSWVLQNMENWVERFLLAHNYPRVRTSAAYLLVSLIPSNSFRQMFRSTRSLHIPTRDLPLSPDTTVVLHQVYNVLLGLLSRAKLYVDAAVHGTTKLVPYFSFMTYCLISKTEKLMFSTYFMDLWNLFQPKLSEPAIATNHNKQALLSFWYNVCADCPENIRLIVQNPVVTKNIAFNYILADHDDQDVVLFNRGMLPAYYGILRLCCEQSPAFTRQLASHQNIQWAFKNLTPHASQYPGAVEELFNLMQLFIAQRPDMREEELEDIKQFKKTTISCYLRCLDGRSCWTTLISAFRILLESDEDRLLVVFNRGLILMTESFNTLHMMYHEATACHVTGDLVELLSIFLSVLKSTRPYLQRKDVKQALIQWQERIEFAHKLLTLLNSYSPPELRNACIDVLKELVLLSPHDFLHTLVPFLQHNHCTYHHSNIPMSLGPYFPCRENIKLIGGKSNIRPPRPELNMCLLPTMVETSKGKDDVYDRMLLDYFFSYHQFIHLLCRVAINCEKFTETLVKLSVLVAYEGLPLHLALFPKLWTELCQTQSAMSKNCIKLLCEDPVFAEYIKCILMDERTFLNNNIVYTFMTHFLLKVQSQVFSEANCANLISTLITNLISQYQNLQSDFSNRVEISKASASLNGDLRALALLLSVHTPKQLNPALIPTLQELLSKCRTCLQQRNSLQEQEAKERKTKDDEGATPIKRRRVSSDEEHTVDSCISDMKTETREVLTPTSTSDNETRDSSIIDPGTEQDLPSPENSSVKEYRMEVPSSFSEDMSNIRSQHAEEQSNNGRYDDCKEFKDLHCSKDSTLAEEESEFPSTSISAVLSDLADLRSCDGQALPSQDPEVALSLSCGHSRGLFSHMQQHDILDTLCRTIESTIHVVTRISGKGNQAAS
Method in brief: (§1)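 Fragment (200 µM) or vehicle was incubated for 3 h with triplicate HEK293T lysate samples of 495 µg, which were then treated with Biotin-Ahx-Ub-VS at 0.5 µM final for 1 h. Labelled DUBs were enriched on NeutrAvidin, digested with LysC and trypsin, and analysed by diaPASEF LC-MS/MS. Values are average log2 fragment/vehicle ratios from an unpaired t-test on global-median-normalised Spectronaut label-free quantities, using proteins with ≥2 unique peptides.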

USP36 = biological target: T1, USP36 (UniProt Q9P275)
T1 sequence (whole entry): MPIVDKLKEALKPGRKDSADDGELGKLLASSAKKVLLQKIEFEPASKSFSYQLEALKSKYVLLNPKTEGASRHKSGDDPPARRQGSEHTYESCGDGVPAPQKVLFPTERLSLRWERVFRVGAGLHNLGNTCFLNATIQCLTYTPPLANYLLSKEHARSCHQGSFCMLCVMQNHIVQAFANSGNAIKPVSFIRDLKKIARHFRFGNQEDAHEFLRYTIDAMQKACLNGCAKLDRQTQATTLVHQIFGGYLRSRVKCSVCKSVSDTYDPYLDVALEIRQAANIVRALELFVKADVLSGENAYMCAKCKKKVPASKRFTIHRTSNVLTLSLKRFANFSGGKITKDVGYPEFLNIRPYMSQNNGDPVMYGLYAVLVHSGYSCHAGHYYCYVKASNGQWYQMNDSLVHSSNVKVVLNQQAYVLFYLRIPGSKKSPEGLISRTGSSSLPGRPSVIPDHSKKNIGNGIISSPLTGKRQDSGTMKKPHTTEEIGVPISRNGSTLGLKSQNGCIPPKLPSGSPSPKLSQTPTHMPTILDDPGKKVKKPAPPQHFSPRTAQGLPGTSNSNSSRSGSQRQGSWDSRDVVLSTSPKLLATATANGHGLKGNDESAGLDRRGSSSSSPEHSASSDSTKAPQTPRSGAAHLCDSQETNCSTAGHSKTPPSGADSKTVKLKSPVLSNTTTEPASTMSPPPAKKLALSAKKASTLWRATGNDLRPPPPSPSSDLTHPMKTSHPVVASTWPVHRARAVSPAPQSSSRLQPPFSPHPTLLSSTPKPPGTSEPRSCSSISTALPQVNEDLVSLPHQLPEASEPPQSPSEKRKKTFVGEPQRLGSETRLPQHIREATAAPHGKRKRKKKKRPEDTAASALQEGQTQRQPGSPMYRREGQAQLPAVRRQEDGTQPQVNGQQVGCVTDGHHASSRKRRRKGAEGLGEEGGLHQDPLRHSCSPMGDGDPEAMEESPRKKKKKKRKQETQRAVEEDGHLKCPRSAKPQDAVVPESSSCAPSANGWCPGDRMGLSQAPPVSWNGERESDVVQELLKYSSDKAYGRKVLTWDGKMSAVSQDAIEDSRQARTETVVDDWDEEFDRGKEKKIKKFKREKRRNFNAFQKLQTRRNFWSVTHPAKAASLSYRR
Method in brief: as §1

USP38 = biological target: T2, USP38 (UniProt Q8NB14)
T2 sequence (whole entry): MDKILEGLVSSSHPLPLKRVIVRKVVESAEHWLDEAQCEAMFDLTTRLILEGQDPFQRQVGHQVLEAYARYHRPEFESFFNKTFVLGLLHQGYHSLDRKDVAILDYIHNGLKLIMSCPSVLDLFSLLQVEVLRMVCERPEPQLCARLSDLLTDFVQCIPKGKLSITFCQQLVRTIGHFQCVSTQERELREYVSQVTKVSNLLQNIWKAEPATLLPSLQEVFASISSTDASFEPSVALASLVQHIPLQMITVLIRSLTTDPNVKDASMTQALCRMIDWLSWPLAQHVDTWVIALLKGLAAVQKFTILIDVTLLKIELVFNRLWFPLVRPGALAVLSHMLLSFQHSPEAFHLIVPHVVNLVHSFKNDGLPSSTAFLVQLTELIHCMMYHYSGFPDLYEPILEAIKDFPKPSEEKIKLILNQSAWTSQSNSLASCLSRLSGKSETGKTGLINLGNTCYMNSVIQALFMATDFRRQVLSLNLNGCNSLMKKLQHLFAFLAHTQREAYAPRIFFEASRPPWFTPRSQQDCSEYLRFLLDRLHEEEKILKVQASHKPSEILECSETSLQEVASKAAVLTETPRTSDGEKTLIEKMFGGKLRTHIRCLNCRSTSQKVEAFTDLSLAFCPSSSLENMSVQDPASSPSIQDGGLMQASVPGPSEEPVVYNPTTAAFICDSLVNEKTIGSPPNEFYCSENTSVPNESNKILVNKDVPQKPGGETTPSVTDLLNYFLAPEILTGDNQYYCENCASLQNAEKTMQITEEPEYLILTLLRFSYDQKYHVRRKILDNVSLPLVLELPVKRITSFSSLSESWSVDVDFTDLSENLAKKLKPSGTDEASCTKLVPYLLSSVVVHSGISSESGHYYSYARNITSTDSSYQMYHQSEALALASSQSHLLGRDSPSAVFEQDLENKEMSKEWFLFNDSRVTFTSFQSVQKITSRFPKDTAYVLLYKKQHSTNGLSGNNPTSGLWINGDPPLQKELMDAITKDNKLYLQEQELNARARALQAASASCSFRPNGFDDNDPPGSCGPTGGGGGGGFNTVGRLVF
Method in brief: as §1

USP39 = biological target: T3, USP39 (UniProt Q53GS9)
T3 sequence (whole entry): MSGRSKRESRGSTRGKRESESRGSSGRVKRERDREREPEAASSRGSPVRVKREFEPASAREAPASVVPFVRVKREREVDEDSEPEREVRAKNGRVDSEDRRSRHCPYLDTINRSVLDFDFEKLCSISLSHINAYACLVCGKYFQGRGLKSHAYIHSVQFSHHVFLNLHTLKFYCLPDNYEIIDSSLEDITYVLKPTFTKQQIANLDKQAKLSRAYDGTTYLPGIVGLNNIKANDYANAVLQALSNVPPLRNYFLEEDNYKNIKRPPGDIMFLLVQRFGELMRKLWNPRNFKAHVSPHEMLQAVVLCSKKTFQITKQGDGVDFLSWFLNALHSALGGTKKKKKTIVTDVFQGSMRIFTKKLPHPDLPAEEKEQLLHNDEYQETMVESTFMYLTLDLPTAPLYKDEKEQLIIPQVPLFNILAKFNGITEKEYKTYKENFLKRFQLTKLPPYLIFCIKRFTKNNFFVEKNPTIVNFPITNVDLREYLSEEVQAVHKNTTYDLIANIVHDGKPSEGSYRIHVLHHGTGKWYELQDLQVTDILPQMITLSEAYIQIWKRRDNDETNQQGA
Method in brief: as §1

USP4 = biological target: T4, USP4 (UniProt Q13107)
T4 sequence (whole entry): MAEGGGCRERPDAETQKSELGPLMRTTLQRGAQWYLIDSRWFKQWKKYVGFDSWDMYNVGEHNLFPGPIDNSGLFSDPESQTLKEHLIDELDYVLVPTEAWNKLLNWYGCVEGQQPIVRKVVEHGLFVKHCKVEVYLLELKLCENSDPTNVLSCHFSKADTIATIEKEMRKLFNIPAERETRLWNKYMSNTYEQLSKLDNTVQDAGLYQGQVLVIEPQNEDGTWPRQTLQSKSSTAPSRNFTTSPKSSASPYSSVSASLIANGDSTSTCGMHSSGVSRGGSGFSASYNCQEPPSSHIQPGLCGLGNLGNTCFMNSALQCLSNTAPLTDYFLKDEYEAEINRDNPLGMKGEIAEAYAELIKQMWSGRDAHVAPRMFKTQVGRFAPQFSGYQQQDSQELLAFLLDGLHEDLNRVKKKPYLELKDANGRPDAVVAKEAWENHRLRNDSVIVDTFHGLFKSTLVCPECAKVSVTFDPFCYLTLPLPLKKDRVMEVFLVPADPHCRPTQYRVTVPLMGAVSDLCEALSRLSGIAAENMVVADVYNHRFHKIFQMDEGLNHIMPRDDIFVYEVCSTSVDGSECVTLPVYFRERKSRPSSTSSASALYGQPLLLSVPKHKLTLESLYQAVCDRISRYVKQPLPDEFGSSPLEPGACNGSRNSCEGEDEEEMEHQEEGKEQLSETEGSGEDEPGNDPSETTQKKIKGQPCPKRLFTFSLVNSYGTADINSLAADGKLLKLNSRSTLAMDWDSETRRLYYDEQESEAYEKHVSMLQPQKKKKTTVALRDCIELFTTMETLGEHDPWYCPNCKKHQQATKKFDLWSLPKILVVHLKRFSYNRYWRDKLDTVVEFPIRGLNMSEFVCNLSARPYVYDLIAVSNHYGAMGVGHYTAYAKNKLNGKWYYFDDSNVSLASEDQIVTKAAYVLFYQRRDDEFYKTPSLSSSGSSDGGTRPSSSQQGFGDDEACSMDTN
Method in brief: as §1

Measured: log2 ratio of Biotin-Ahx-Ub-VS probe labelling

O=C(CCl)Nc1cc2c(cc1Cl)OCCCO2
inactive: USP34 0.0191 | USP36 -0.11 | USP38 0.0869 | USP39 0.0922 | USP4 0.154
